Whole data set: some 35,000 sequences, median “fluorescence intensity (a.u.)” near 10,000, cut for the highest 2% near 52,000. This excerpt belongs to a sample that is enriched for the highest values.

The target in the assay is T1, OsWOX13 (Oryza sativa, UniProt Q5QMM3 1-267).
T1 sequence: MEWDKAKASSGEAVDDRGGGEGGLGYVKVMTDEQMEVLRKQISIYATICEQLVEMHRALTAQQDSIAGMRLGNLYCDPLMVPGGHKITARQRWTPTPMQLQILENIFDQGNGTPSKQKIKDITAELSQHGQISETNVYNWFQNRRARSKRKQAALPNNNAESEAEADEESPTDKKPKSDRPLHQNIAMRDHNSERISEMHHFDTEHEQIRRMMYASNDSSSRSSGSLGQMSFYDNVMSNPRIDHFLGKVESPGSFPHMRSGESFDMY
The experiment in a line: protein-binding microarray (RPBM); PBS, 2% BSA, 51.3 ng/ul salmon testes DNA, 50 uM zinc acetate, 200 nM TF, 25 C, 1 h; high values mean tight binding. The settings on record: protein: recombinant; tags: N-terminal polyhistidine and DsRed monomer fusion (pET32a); label: CyDye5-dUTP incorporated in the synthesized complementary strand; 3' TTTTT single-stranded linker to array surface; dsDNA, one strand shown. In a few lines:
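Binding signal is reported as fluorescence intensity per feature (arbitrary units) from an Axon 4000B scanner. Incubation used 200 nM of each Ni–NTA-purified, N-terminally polyhistidine- and DsRed-fused transcription factor from E. coli BL21-CodonPlus on a double-stranded custom Agilent array for 1 h at 25 °C, with 50 µM zinc acetate in the buffer, followed by washing.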
On to “TTGTATTTGTTAATGGAATGCTGATTGGTGCACAGCAAACCGGAGTCACCTAGTGCAG”, for which the binding signal was 29900 fluorescence intensity (a.u.).

As for “TATTTTAGATTGATATACAATCTTTTGTGGTGTTAGCACTCGGAGTCACCTAGTGCAG”, the binding signal was 52900 fluorescence intensity (a.u.).

On to “GTAATTTATATTGAAATGCAATTACTTCCTCCGTTTCACCCGGAGTCACCTAGTGCAG”, for which the binding signal was 21800 fluorescence intensity (a.u.).

For the sequence “AATAATGAATTTAAAATAAAATAAAACTGCATGCAAGCGACGGAGTCACCTAGTGCAG”, the binding signal was 5650 fluorescence intensity (a.u.).

Regarding “TTAAAATTATTTTATAATTAATATTTATTATTATTATTAGCGGAGTCACCTAGTGCAG”, the binding signal was 12400 fluorescence intensity (a.u.).

“GATTATAAATTACAAGTGTTAATTTGATGAATTTTGTTATCGGAGTCACCTAGTGCAG”: the binding signal was 19500 fluorescence intensity (a.u.).

For the sequence “TTACTCGTCAATCCACCGATTACAGCTATCTCAAACGGAGCGGAGTCACCTAGTGCAG”, the binding signal is 8630 fluorescence intensity (a.u.).

For “TTTGATTGAGATTGATAATAACCTGCTGTAACTTAGCGAACGGAGTCACCTAGTGCAG”, the binding signal was 61100 fluorescence intensity (a.u.).

Consider “GCCACTAAATTAATCCGGTGATTGATCATGTGTGGAAGCACGGAGTCACCTAGTGCAG”, for which the binding signal was 54200 fluorescence intensity (a.u.).

With “ATGATCAATCAGTAGATTATGCCCTGGTTATTCTTTATAACGGAGTCACCTAGTGCAG”, the binding signal was 25400 fluorescence intensity (a.u.).

Take “ACATATAATTGCCACGTCAGCGCCACATCAATGCCACGTGCGGAGTCACCTAGTGCAG”: the binding signal was 23200 fluorescence intensity (a.u.).

For the sequence “GATTGATTTGATTGATTGCTTGATTGGTTAATTGGTTGATCGGAGTCACCTAGTGCAG”, the binding signal was 51600 fluorescence intensity (a.u.).

With “TGTCTGACTGACTGACTGGCTGCTGCTGCTGCTCATTCCTCGGAGTCACCTAGTGCAG”, the binding signal is 23800 fluorescence intensity (a.u.).

On to “TAGGAGATTATATTTAAATTAACTTTAAAGAGAAATCTTGCGGAGTCACCTAGTGCAG”, for which the binding signal was 11600 fluorescence intensity (a.u.).

Consider “TTAAAATAATTGACAAGATAGATTAATATTTGGTATATCACGGAGTCACCTAGTGCAG”, for which the binding signal is 26400 fluorescence intensity (a.u.).

For the sequence “CTTTAATTGGTGCTTGTTAAACCTCTTAGTGCTTGTTAAACGGAGTCACCTAGTGCAG”, the binding signal was 29200 fluorescence intensity (a.u.).

On to “ATGTTAATGCAAAATAAATTAAATACATAGCAAGGTACTACGGAGTCACCTAGTGCAG”, for which the binding signal is 11200 fluorescence intensity (a.u.).

Take “CCAAATTTGATTGGCATCTCAAAACTGTCGTATAATTGGGCGGAGTCACCTAGTGCAG”: the binding signal was 65500 fluorescence intensity (a.u.).

Turning to “AATTCAAGCTCATCACTGATTTGATAAGACATTAAGATAGCGGAGTCACCTAGTGCAG”, the binding signal is 4050 fluorescence intensity (a.u.).

For “GGGACAATCAGGGATTGTATGGTTTGAAGCTGATTTTGGCCGGAGTCACCTAGTGCAG”, the binding signal was 3320 fluorescence intensity (a.u.).

With “TTCGATTTAACTGTTCTATTACTGAGGTACTCTTCGATTTCGGAGTCACCTAGTGCAG”, the binding signal is 6940 fluorescence intensity (a.u.).

In the case of “TAACAAACTATTCCTAATTAATAGATAAACTGCCATGCCGCGGAGTCACCTAGTGCAG”, the binding signal is 8390 fluorescence intensity (a.u.).

Regarding “TTCTGATCACAGATCAATTACTCTTGATCGCCCATTTATTCGGAGTCACCTAGTGCAG”, the binding signal is 9590 fluorescence intensity (a.u.).

On to “TATTTTCAATTATAGGTCTAATTGTTTTATTTAGGTGATTCGGAGTCACCTAGTGCAG”, for which the binding signal was 20500 fluorescence intensity (a.u.).

As for “ACAGAGAGAGGTAGGTGATTGATAATAAGAAAGAAGGGAACGGAGTCACCTAGTGCAG”, the binding signal was 13000 fluorescence intensity (a.u.).

Regarding “ATGATTTACTATTAATCTAGTCTATTGCTGAGATATACATCGGAGTCACCTAGTGCAG”, the binding signal is 11000 fluorescence intensity (a.u.).

On to “ATCCAATCATTTCAAAACGTATTCCTCAGCACATTAAACGCGGAGTCACCTAGTGCAG”, for which the binding signal was 19400 fluorescence intensity (a.u.).

On to “TTTGATTTGATTCGTGTGCTCCCCGCCGCCTTCGATCCCTCGGAGTCACCTAGTGCAG”, for which the binding signal was 43600 fluorescence intensity (a.u.).

As for “ACGCCATGATTGACAATGTGATGCTACAGTAAACATTTGCCGGAGTCACCTAGTGCAG”, the binding signal is 53900 fluorescence intensity (a.u.).

Turning to “TTTGATTCTTTTAAATTAAATAATTTTAAAGTCATTGATACGGAGTCACCTAGTGCAG”, the binding signal is 21100 fluorescence intensity (a.u.).

As to “CATCAATTAATTGACATGATACTATCTACCTTGCGTGTCGCGGAGTCACCTAGTGCAG”, the binding signal is 65000 fluorescence intensity (a.u.).

“TATATATATATATATATATATATACCCACGTGAGGACGTACGGAGTCACCTAGTGCAG”: the binding signal was 31500 fluorescence intensity (a.u.).

Consider “TGTGACATTTCCAATCACTAATTGATCAATTGCACAACAACGGAGTCACCTAGTGCAG”, for which the binding signal was 38100 fluorescence intensity (a.u.).

Take “AGTAATTATTAATTATTTTCCTATCATTTGATTTATTGTTCGGAGTCACCTAGTGCAG”: the binding signal was 35700 fluorescence intensity (a.u.).

With “TGTGATTAATTGGTAATCTGCTTTTACAAGCTTCAATTGCCGGAGTCACCTAGTGCAG”, the binding signal is 60400 fluorescence intensity (a.u.).

In the case of “GTGATTGATATCGATTCTGATTGATGCCTTTGCCTGGTACCGGAGTCACCTAGTGCAG”, the binding signal is 57000 fluorescence intensity (a.u.).

For “ATAAAATTTTAAAATTTAAATTGTAGCCACAACTGATAAGCGGAGTCACCTAGTGCAG”, the binding signal was 15500 fluorescence intensity (a.u.).

“AATTTAATCTTTAATTAATTTATTTCTCGCCTCTCTTAACCGGAGTCACCTAGTGCAG”: the binding signal was 4610 fluorescence intensity (a.u.).

On to “TTGTAGATTTATACCTGTCCTAATCAGAGTATACTGTATTCGGAGTCACCTAGTGCAG”, for which the binding signal was 3990 fluorescence intensity (a.u.).

As for “CAAATTCCAATCATCTCCAAAACCACTTCGCAAATAAATTCGGAGTCACCTAGTGCAG”, the binding signal was 17900 fluorescence intensity (a.u.).

With “TTGATTTGATTGGGTTGGTTCCAAATTATATTCTGTGATTCGGAGTCACCTAGTGCAG”, the binding signal was 57600 fluorescence intensity (a.u.).

On to “CGTTTTGATGGATGGCTCAGATCGGTTCCGAATCGATCAACGGAGTCACCTAGTGCAG”, for which the binding signal is 5120 fluorescence intensity (a.u.).

For the sequence “TAAAACTTATTTCTTGATAGATCAATCCCAGATTACAATGCGGAGTCACCTAGTGCAG”, the binding signal was 8210 fluorescence intensity (a.u.).

Take “TAGCTTAGCTCGTATTCGTATAAAACGTAGTACAAGGTTCCGGAGTCACCTAGTGCAG”: the binding signal is 61300 fluorescence intensity (a.u.).

Take “AAACTAACCAGGATCTGGTAATTGGAACGATCCCCATTCCCGGAGTCACCTAGTGCAG”: the binding signal is 4390 fluorescence intensity (a.u.).

Consider “ACTACTAAGTTAATTGCATTTTACTTCTCTCTCAATCTCGCGGAGTCACCTAGTGCAG”, for which the binding signal was 10000 fluorescence intensity (a.u.).

Regarding “CGAATCTAAACAATCAATATTTAATTATACTTCCTCTAGACGGAGTCACCTAGTGCAG”, the binding signal is 12600 fluorescence intensity (a.u.).
